{"source": "PubChem BioAssay AID1628", "about": "(Sanford-Burnham Center for Chemical Genomics, 2009)", "note": "Screen size: about 190,000 compounds; about 930 (0.49%) were called active. This is one part of the list. Measured potencies and affinities stand elsewhere. Unmarked numbers belong to inactive results.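 Rule for the calls: active = z-score of insulin promoter reporter brightness in nuclei below -3 at 5 µM, with at least 500 cells counted; inconclusive = wells with under 500 cells, flagged as toxic or sparse; inactive = the rest.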", "data": [{"assay": "decrease of insulin promoter-GFP reporter – imaging, high-content screening, mouse beta cells (AID 1628)", "settings": "MIN6 insulin promoter GFP reporter, at 5 µM, hits give low values", "values": [{"smiles": "O=c1ccc(NS(=O)(=O)c2ccccc2)cn1Cc1ccc(Cl)c(Cl)c1", "z-score": 4.35}, {"smiles": "Clc1ccc2oc(-c3cccnc3NCc3ccccc3)nc2c1", "z-score": "-3.89 (active)"}, {"smiles": "Nc1c(C(=O)c2ccccc2)sc2nsc(SCCN3CCCC3)c12", "z-score": 6.03}, {"smiles": "N#C/C(=C/c1ccc(N2CCOCC2)o1)c1ccc(Br)cc1", "z-score": 10}, {"smiles": "Nn1c(=O)[nH]c2ccccc2c1=O", "z-score": -0.08}, {"smiles": "CC(=O)Nc1sc2c(c1CN1CCN(c3ccccn3)CC1)CCCC2", "z-score": -1.66}, {"smiles": "COc1ccccc1NC(=O)c1c(NC(=O)c2ccco2)sc2c1CCC2", "z-score": "-3.67 (active)"}, {"smiles": "C=CCn1c(SCC(=O)Nc2nccs2)nnc1-c1cc2cccc(OC)c2o1", "z-score": "-3.45 (active)"}, {"smiles": "CCCN1C(=O)c2ccccc2NC1c1ccc(C)cc1", "note": "(stereo not given)", "z-score": 2.64}, {"smiles": "CC(=O)N1CCOCCOCCN(C(C)=O)CCOCC1", "z-score": 2.13}, {"smiles": "COc1cc(OC)cc(C(=O)N2CCC(N3CCCCCC3)CC2)c1", "z-score": 1.84}, {"smiles": "COC(=O)c1ccc(Cl)c(-c2ccc(/C=N/NC(=O)Nc3ccccc3)o2)c1", "z-score": "-3.3 (active)"}, {"smiles": "COc1cnc(-c2ccccn2)nc1NC(C)C", "z-score": "-4.73 (active)"}, {"smiles": "Cc1cc(C)n(C(=O)CCC2COc3ccccc3O2)n1", "note": "(stereo not given)", "z-score": 3.53}, {"smiles": "CC(C)(C)NC(=O)c1nn(Cc2ccccc2)c(=O)c2ccccc12", "z-score": 1.76}, {"smiles": "CN(C)C(=O)CN(c1ccc2c(c1)OCO2)S(C)(=O)=O", "z-score": 3.6}, {"smiles": "O=[N+]([O-])c1ccc(Cc2nnc(-c3ccccc3Cl)o2)cc1", "z-score": 2.55}, {"smiles": "CCCCn1nc2cc(C(=O)N(CC)c3ccc(OC)cc3)ccc2c1OCC", "z-score": "-3.8 (active)"}, {"smiles": "CCOc1ccc(NS(=O)(=O)c2ccc(NS(=O)(=O)c3ccccc3)cc2)cc1", "z-score": 7.53}, {"smiles": "O=c1oc2c3c4c(cc2c(C(F)(F)F)c1CCN1CCOCC1)CCCN4CCC3", "z-score": 7.75}, {"smiles": "CCn1cc(C(=O)O)c(=O)c2cnc(N3CCN(C(=S)Nc4ccc(F)cc4)CC3)nc21", "z-score": "-3.18 (active)"}, {"smiles": "CCc1ccc(NC(=O)c2c(C(=O)Nc3ccccc3)sc3nc(C)cc(=O)n23)cc1", "z-score": "-3.57 (active)"}, {"smiles": "COc1ccccc1N1CCN(CC(O)COc2ccc(S(=O)(=O)N3CCOCC3)cc2)CC1", "note": "(stereo not given)", "z-score": "-3.8 (active)"}, {"smiles": "COc1ccccc1N/C(N)=N/c1nc(C(F)(F)F)cc(=O)[nH]1", "z-score": 3.34}, {"smiles": "CS(=O)(=O)Nc1ccc(C(=O)Nc2ccccc2C(=O)N2CCCC2)cc1", "z-score": "-4.1 (active)"}, {"smiles": "COc1cc(OC)c2cc(C(=O)N/N=C/c3cccc(OC)c3O)[nH]c2c1", "z-score": "-3.6 (active)"}, {"smiles": "CC(CNC(=O)c1cncc(O)c1)NC(=O)c1cncc(O)c1", "note": "(stereo not given)", "z-score": 3.21}, {"smiles": "Clc1ccc2oc(-c3ccccn3)nc2c1", "z-score": 3}, {"smiles": "O=C(OCC(=O)N1CCN(C(=O)c2ccco2)CC1)c1ccccc1OCc1ccccc1", "z-score": 11.8}, {"smiles": "CCOC(=O)C1C(=O)CC(C)(O)C(C(=O)OCC)C1c1ccccc1", "note": "(stereo not given)", "z-score": 0.91}, {"smiles": "Cc1sc2nc(-c3cccs3)nc(N3CCCN(C)CC3)c2c1C", "z-score": "-3.73 (active)"}, {"smiles": "COc1ccc2nc(NC(=O)c3cccc(OCc4c(C)noc4C)c3)sc2c1", "z-score": "-3.94 (active)"}, {"smiles": "O=C(CCC(=O)c1ccc(F)cc1)Nc1cccc(C(F)(F)F)c1", "z-score": "-5.11 (active)"}, {"smiles": "O=C(NCCCN1CCN(Cc2ccccc2)CC1)C1CCN(c2nnc(-n3cccc3)s2)CC1", "z-score": "-4.79 (active)"}, {"smiles": "CCOc1cc(NC(=O)c2ccco2)c(OCC)cc1NC(=O)c1cc(OC)c(OC)c(OC)c1", "z-score": "-3.03 (active)"}, {"smiles": "Cc1ccc(-c2cc(C(F)(F)F)n3nc(C(=O)NCCCn4ccnc4)cc3n2)cc1C", "z-score": "-5.59 (active)"}, {"smiles": "CCN(CC)CCCOC(=O)C(c1ccccc1)c1ccccc1", "z-score": 0.01}, {"smiles": "O=C(CSc1oc(-c2ccco2)nc1S(=O)(=O)c1ccc(F)cc1)NCC1CCCO1", "note": "(stereo not given)", "z-score": 0.69}, {"smiles": "CCCN(CCC)c1ccc(/C=C/c2ccc3cc(OCC)ccc3n2)cc1", "z-score": 5.3}, {"smiles": "CC1(C)Cc2c(c(-c3ccccc3)[nH]c(=O)c2C#N)CO1", "z-score": 3.41}, {"smiles": "CCCc1nc2ccc(NC(C)=O)cc2c(=O)n1Cc1ccc(Cl)cc1", "z-score": 3.64}, {"smiles": "C/C(N)=C(/C#N)C(=O)CSc1nnnn1-c1ccc(C)cc1C", "z-score": "-3.38 (active)"}, {"smiles": "Nc1c(C(=O)C2CC2)sc2nc(-c3cccs3)cc(C(F)(F)F)c12", "z-score": 15.5}, {"smiles": "Cc1cc(N/N=C/c2ccc([N+](=O)[O-])o2)nc2ccccc12", "z-score": 8.56}, {"smiles": "COc1cc(OC)c(-c2c3cc(O)c(=O)cc-3oc3cc(O)c(O)cc23)cc1OC", "z-score": 11.4}, {"smiles": "O=C(c1cccc([N+](=O)[O-])c1)N1CCCN(C(=O)c2cccc([N+](=O)[O-])c2)CC1", "z-score": "-7.17 (active)"}, {"smiles": "Cn1c(=O)c(Nc2ccc(Cl)cc2)c2c3c(cccc31)C(=O)c1ccccc1-2", "z-score": 15.1}, {"smiles": "CCN(C(=O)CSc1nc2cc(C(=O)OC)ccc2c(=O)n1Cc1ccco1)c1cccc(C)c1", "z-score": 4.54}, {"smiles": "Cc1cc(Cl)ccc1OCC(=O)OCC(=O)Nc1ccc(F)c([N+](=O)[O-])c1", "z-score": "-5.99 (active)"}, {"smiles": "O=c1ccnc(Nc2ccc3c(c2)OCCO3)[nH]1", "z-score": 3.66}, {"smiles": "COc1ccc(NC(=O)CCN2CCCC(C)C2)cc1", "note": "(stereo not given)", "z-score": 1}, {"smiles": "O=C(Nc1nc(-c2cccs2)cs1)c1ccc(Cl)s1", "z-score": "-3.6 (active)"}, {"smiles": "CC(C)Cn1cc(C(=O)NC2CCN(Cc3ccccc3)CC2)c2c3ccccc3n(C)c2c1=O", "z-score": "-3.06 (active)"}, {"smiles": "CCSc1ccc(C(=O)Nc2ccc(Br)cn2)cc1[N+](=O)[O-]", "z-score": 1.11}, {"smiles": "COc1ccc(-n2c(SCC(=O)Nc3cccc4ccccc34)nc(O)cc2=O)cc1", "z-score": "-6.42 (active)"}, {"smiles": "O=[N+]([O-])c1ccc(N(c2ccccc2)c2ccccc2)cc1", "z-score": 3.11}, {"smiles": "Cc1cc(N2CCOCC2)ccc1/C=C1/SC(=O)NC1=O", "z-score": 1.71}, {"smiles": "CC(=O)Oc1ccc(OC(C)=O)c(SCCCCCCl)c1", "z-score": "-3.45 (active)"}, {"smiles": "N#CC(C#N)=C1C=C2C=C(N3CCCCC3)CCC2CC1", "note": "(stereo not given)", "z-score": 18.2}, {"smiles": "CCOC(=O)c1ccc2c(c1)nc(C1CCN(S(=O)(=O)c3cccs3)CC1)n2CC", "z-score": "-4.13 (active)"}, {"smiles": "Cc1c2ccccc2nc2c(F)c(NC(C)C)c(F)c(F)c12", "z-score": 9.6}, {"smiles": "CC(C)(C)c1nc(NC(=O)Nc2ccccc2)sc1Br", "z-score": "-4.02 (active)"}, {"smiles": "O=c1c(-c2ccccc2)coc2cc(O)ccc12", "z-score": 0.33}, {"smiles": "CCOc1cccc(-c2nn3c(-c4cc(C)[nH]n4)nnc3s2)c1", "z-score": 1.99}, {"smiles": "CCCCCCc1cc2cc(C(=O)Nc3ccc(OC)cc3)c(=O)oc2cc1O", "z-score": "-4.12 (active)"}, {"smiles": "O=C(c1ccc2c(c1)OCO2)N1CCN(c2ccccn2)CC1", "z-score": "-5.54 (active)"}, {"smiles": "O=C(CN1CCOCC1)Nc1nc(-c2ccc3c(c2)CCN3S(=O)(=O)c2ccccc2)cs1", "z-score": "-3.24 (active)"}, {"smiles": "CCc1cc(C(=O)OC)c(NC(=O)CC2Sc3ccc(C(F)(F)F)cc3NC2=O)s1", "note": "(stereo not given)", "z-score": 3.33}, {"smiles": "CC1c2nc3ccccc3n2C(CC(=O)NCCCN2CCOCC2)C(=O)N1Cc1ccccc1", "note": "(stereo not given)", "z-score": 2.82}, {"smiles": "O=C(Nc1ccc(Br)cc1)C(c1ccccc1)c1ccccc1", "z-score": -0.28}, {"smiles": "Cc1ccc(/C=[N+](\\[O-])c2ccc(N(C)C)cc2)c2nsnc12", "z-score": 4.9}, {"smiles": "COc1cccc(CN2CCN(C3CCN(c4cccc(C)c4C)CC3)CC2CCO)c1", "note": "(stereo not given)", "z-score": "-8.37 (active)"}, {"smiles": "Cc1ccc(S(=O)(=O)N(C)c2ccc(C(=O)N3CCCCC3)cc2)cc1", "z-score": "-5.08 (active)"}, {"smiles": "Cc1cc(OCC(=O)NCc2cccnc2)ccc1[N+](=O)[O-]", "z-score": "-4.17 (active)"}, {"smiles": "COc1cc([N+](=O)[O-])ccc1-c1ccc(/C=N/NC(N)=O)o1", "z-score": 3.33}, {"smiles": "CCN(CC)c1ccc(/C=N/Nc2nc(C)cc(C)n2)cc1", "z-score": "-3.23 (active)"}, {"smiles": "CCOc1cc2[nH]c(=S)n(CCCN(CC)CC)c(=O)c2cc1OCC", "z-score": 0.51}, {"smiles": "c1csc(-c2ccnc3ncnn23)c1", "z-score": "-4.89 (active)"}, {"smiles": "Cc1ccn2c(NC3CCCCC3)c(C)nc2c1", "z-score": 3.89}, {"smiles": "CCC(=O)NC(c1cccs1)c1cc(Cl)c2cccnc2c1O", "note": "(stereo not given)", "z-score": "-4.24 (active)"}, {"smiles": "CCN1/C(=C\\C=C(C(C)=O)C(C)=O)Sc2ccccc21", "z-score": 7.73}, {"smiles": "CCCCSc1cc(C)nc2ncnn12", "z-score": 0.8}, {"smiles": "CCOC(=O)CC1C(=O)NCCN1c1nc2ccc(C)cn2c(=O)c1/C=C1\\SC(=S)N(CC(C)C)C1=O", "note": "(stereo not given)", "z-score": 10.8}, {"smiles": "CC(C)(C)NC(=O)NC(=O)CN1CCCc2ccccc21", "z-score": 2.02}, {"smiles": "N#Cc1c(-c2ccco2)cc(C2CC2)nc1SCC(=O)c1ccccc1", "z-score": 5.22}, {"smiles": "COC(=O)c1sc2nc(-c3ccccc3)nc(N3CCN(C)CC3)c2c1C", "z-score": "-4.28 (active)"}, {"smiles": "CN(C)Cc1nc2ccccc2c(=O)n1Cc1nc(C(C)(C)C)cs1", "z-score": "-4 (active)"}, {"smiles": "OC(COc1cccc2ccccc12)CN1CCN(c2ccccc2Cl)CC1", "note": "(stereo not given)", "z-score": 3.51}, {"smiles": "Cc1ccc(C2CC(=O)NC(SCc3ccccc3)=C2C#N)o1", "note": "(stereo not given)", "z-score": 3.43}, {"smiles": "CN(C)c1ccc(/C=C/C(O)=C2/C(=O)N(C)C3(C)CC2c2ccccc2O3)cc1", "note": "(stereo not given)", "z-score": 3.04}, {"smiles": "CCOC(=O)c1ccc(CSc2nnc(-c3ccncc3)n2N)cc1", "z-score": 3.8}, {"smiles": "CCN(CC)c1ccc(C=C(c2nnnn2-c2ccccc2)c2nnnn2-c2ccccc2)cc1", "z-score": 4.4}, {"smiles": "Cc1ccc(NC(=O)CCl)c(C)c1", "z-score": 3.51}, {"smiles": "CCCNC(=O)N1CCC(C(=O)c2ccc(Cl)cc2)CC1", "z-score": 3.79}, {"smiles": "COc1ccc2c(c1)NC(c1ccc(N(C)C)cc1)c1cccn1-2", "note": "(stereo not given)", "z-score": 12}]}]}
